Screens as filed in PubChem BioAssay.
Compounds with a hit are over-represented: about 7.3% of the library has one in this group of screens.
FLuc modulator = qHTS profiling assay for firefly luciferase inhibitor/activator using purifed enzyme and Km concentrations of substrates (counterscreen for miR-21 project); Potency, µM (doses to about 57.5 µM), for the others: top-dose activity change, negative = inhibition, actives largely listed as inhibitors; AID 588342, 2011; 360,000 tested, 6.9% active; purified FLuc, Km substrates, luminescence inhibition;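 also: plate controls were vehicle for no effect and reference inhibitor for full effect; nearly all actives have a fitted effect of over 55% in size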
Target sequence (P08659 whole entry, looked up): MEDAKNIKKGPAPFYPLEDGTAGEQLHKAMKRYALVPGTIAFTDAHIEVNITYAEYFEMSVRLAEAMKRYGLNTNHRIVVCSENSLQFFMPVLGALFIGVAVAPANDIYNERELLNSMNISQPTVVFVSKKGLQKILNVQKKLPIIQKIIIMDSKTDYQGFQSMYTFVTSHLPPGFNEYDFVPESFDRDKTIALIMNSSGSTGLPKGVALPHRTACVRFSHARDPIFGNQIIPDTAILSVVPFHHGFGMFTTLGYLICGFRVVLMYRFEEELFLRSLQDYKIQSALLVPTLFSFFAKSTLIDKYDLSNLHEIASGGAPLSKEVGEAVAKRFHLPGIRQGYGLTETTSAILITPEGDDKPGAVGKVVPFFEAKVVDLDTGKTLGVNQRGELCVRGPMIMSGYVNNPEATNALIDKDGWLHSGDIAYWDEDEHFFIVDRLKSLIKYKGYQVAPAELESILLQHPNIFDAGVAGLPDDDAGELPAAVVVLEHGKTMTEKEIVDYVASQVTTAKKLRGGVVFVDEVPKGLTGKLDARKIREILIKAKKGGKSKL
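Purified P. pyralis luciferase (10nM final) with 10uM D-luciferin and 10uM ATP (Km levels) in 50mM Tris acetate pH 7.5, 10mM Mg acetate, 0.01% Tween-20, 0.05% BSA; qHTS 6-point titration, ~60 µM downward; luminescence read.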
Rab9 promoter act = qHTS Assay for Rab9 Promoter Activators. 320,000 tested, 2.8% active. Potency, µM (doses to about 9.22 µM), for the others: at the highest dose activation, negative = inhibition, most hits filed as activators. Huh7 Rab9 promoter-luciferase reporter, luminescence, 24 h; also: % of control where 0% means no effect; nearly all actives have a fitted effect of over 60% in size
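Promoter activation is measured as luciferase luminescence in Huh7 cells stably transfected with a Rab9 promoter–luciferase construct, following 24 h compound exposure at 37 °C and 10 min reagent incubation at ambient temperature.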
Luc counter = Counterscreen for Luciferase (Kinase-Glo TM) Inhibition | AID 1379, 2008 | Potency, µM (titrated, usually from 38.3 µM), without a hit: at the highest dose activity change, negative = inhibition, usual class: inhibitors | Kinase-Glo luciferase, ATP luminescence, 8 min | 200,000 tested, 0.28% active | Luciferin 4-monooxygenase (Photuris pensylvanica), Q27757; also: % is scaled to controls: 0 for no effect and ±100 for the full control effect; nearly all actives have a fitted effect of over 60% in size
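Compound is pinned into ATP-containing buffer (10 uM ATP, imidazole pH 7.2, 7 mM MgCl2). Kinase-Glo luciferase reagent is then added. Light output is recorded following an 8-min room-temperature incubation.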
SMN2 splice enh = qHTS Assay for Enhancers of SMN2 Splice Variant Expression; HEK293 SMN2-luciferase splicing reporter, luminescence, 30-36 h; Potency, µM (highest dose often 46.1 µM), without a hit: top-dose activity change, positive = activation, most hits filed as activators; 210,000 tested, 2.8% active; also: % of control where 0% means no effect; nearly all actives have a fitted effect of over 55% in size
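HEK293 cells carry an SMN2 minigene-luciferase reporter in which exon 7 inclusion puts luciferase in frame. Cells were seeded at 2000 cells/well, attached for 10-12 hours, then exposed to compounds for 30-36 hours at 37C before ONE-Glo luminescence.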
ELG1 genotoxic = qHTS screen for small molecules that induce genotoxicity in human embryonic kidney (HEK293T) cells expressing luciferase-tagged ELG1; HEK293T ELG1-luciferase reporter, luminescence, 16 h; Potency, µM (top dose mostly 46 µM), inactives show top-dose activity change, positive = activation, most hits filed as activators; 330,000 tested, 1.3% active; AID 504466, 2011; also: % of control where 0% means no effect; nearly all actives have a fitted effect of over 60% in size
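Quantitative HTS format in 1536-well plates. HEK293T ELG1-luciferase reporter cells receive test compound and are incubated 16 hr at 37 °C, 5% CO2; ONE-Glo added, 30 min room temperature, then luminescence read.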
NPC1 prom act = qHTS Assay for NPC1 Promoter Activators; 320,000 tested, 2.4% active; AID 485313, 2010; Huh7 NPC1 promoter luciferase reporter, 24 h; Potency, µM (top dose mostly 9.22 µM), inactives show at the highest dose activation, actives largely listed as activators; also: % of control where 0% means no effect; nearly all actives have a fitted effect of over 60% in size
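NPC1 promoter–luciferase Huh7 cells; 24 h compound; luminescence.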
* marks the source's active call; other numbers are inactive results; ? = inconclusive; nt = not tested or not shown. Calls follow the shape of the dose curve; as a rule, active = well fitted curve in the direction sought with a large enough effect; inconclusive = small, poorly fitted or top-dose-only effect, or another doubt; inactive = no such curve, though single readings can be large; an effect the other way counts as inactive or inconclusive. Potency is read from the fitted curve at half-maximal effect.

SMILES	FLuc modulator	Rab9 promoter act	Luc counter	SMN2 splice enh	ELG1 genotoxic	NPC1 prom act
Cc1cc(C(=O)COC(=O)c2ccc(Cl)c(S(N)(=O)=O)c2)c(C)n1C1CC1	4.8µM*	1.8µM*	nt	nt	15%	4µM*
COc1ccc(C(=O)/C=C/N(C)C)cc1OC	5%	-5%	-8%	4%	2%	-1%
O=C(CN1C(=O)c2ccccc2S1(=O)=O)c1cccc(Br)c1	7.6µM*	?	nt	nt	-6%	?
c1ccc(CSc2nnc(NC3=NCCCCC3)s2)cc1	17µM*	4µM*	-2%	15%	?	?
CCOC(=O)c1[nH]c(C)c(C(=O)Nc2ccc(C)cc2C)c1C	2%	-23%	-1%	?	6%	-32%
O=C(C[n+]1ccc(C(=O)N/N=C/c2ccc(Cl)cc2Cl)cc1)c1ccccc1	2%	3%	-5%	6%	-2%	-5%
Cc1cc(C)cc(NC(=O)CCN2C(=O)c3ccccc3Sc3ncccc32)c1	-5%	nt	nt	nt	nt	nt
CCN(CC)S(=O)(=O)c1cccc(C(=O)N/N=C/c2c(C)nn(-c3ccccc3)c2Cl)c1	3%	-1%	1%	-20%	8%	3%
Cc1ccc(C2c3[nH]c4ccccc4c3CCN2C(=O)Nc2ccc(C)c(C)c2)cc1 (configuration not stated)	-1%	nt	nt	nt	nt	nt
CCCCCN=c1ccn(Cc2ccccc2)c2ccccc12	nt	nt	-1%	nt	nt	nt
c1csc(-c2nc(CN3CCSCC3)cs2)c1	2.4µM*	0.4µM*	nt	nt	2.6µM*	?
CC(=O)Nc1ccc(/C=C/c2nc(-c3ccccc3O)n[nH]2)cc1	?	3.5µM*	nt	nt	?	?
COc1ccc(-c2nn3c(-c4ccccc4C)nnc3c3ccccc23)cc1	2%	nt	nt	12%	nt	nt
Cc1cc(NC(=O)c2ccc3c(c2)OCCO3)ccc1NC(=O)c1ccco1	0.76µM*	?	11µM*	11µM*	10%	?
CCOC(=O)CN1C(=O)S/C(=C\c2ccc3c(c2)OCO3)C1=O	21µM*	-4%	nt	nt	11%	5%
COc1ccc2c(c1)CCc1c(C(=O)N3CCCCCC3)noc1-2	7.6µM*	2.8µM*	-1%	?	?	1.6µM*
Cc1ccc(Cn2c(CNC(=O)Cc3cccc([N+](=O)[O-])c3)nc3cccnc32)cc1	-5%	nt	nt	nt	nt	nt
COc1cccc2cc(CC(=O)c3cc(C)ccc3C)c(=O)oc12	15µM*	23%	nt	nt	-3%	25%
CC(C)(C)c1ccc(C(=O)NCC(=O)OCC(=O)Nc2ccc3c(c2)OCCO3)cc1	3.4µM*	2%	-1%	4%	-1%	8%
Cc1ccc(Cl)cc1NC(=O)c1ccc(NC(=O)CCC(=O)O)cc1	-2%	-1%	6%	?	-2%	1%
C/C(CC(=O)Nc1cc(C)ccn1)=N\NC(=O)COc1cccc(C)c1	13µM*	-5%	0%	2%	10%	-6%
COc1ccccc1NC(=O)c1c(-c2ccc(C)cc2)nnc2ccccc12	-16%	nt	nt	nt	nt	nt
O=C(O)c1ccc(/C=C/C(=O)c2ccc3c(c2)OCCCO3)cc1	0.076µM*	?	nt	nt	?	?
Cc1cccc(-c2noc(-c3ccc4c(c3)OCO4)n2)c1	-17%	-1%	-5%	nt	3%	-3%
CCC(=O)N1CCCc2cc(S(=O)(=O)Nc3ccc(C)c(C)c3)ccc21	-15%	nt	nt	-45%	nt	nt
SMILES	FLuc modulator	Rab9 promoter act	Luc counter	SMN2 splice enh	ELG1 genotoxic	NPC1 prom act
COc1cccc(N2CC(NC(=O)c3cccs3)CC2=O)c1 (configuration not stated)	-6%	nt	nt	nt	nt	nt
Cc1ccc(C(=O)N/N=C/C2=Cc3ccccc3OC2C)cc1 (configuration not stated)	3µM*	28%	-2%	?	1%	22%
Cc1cccc(C(=O)OCC(=O)N2CCCCCC2)c1O	nt	3.2µM*	nt	nt	?	3.2µM*
Cc1ccccc1/C=N/N=C1/NC(=O)CCS1	?	1%	nt	nt	10%	16%
O=C1C2C3C=CC(CC3)C2C(=O)N1c1ccc(Cl)cc1Cl (configuration not stated)	15µM*	3%	nt	nt	-4%	4%
CCc1ccc(C(=O)N/N=C/c2ccc(Cl)cc2Cl)nc1	7.6µM*	22%	0%	26%	6%	10%
O=C(NCCc1ccccc1)c1ccc2nc(N3CCCCC3)sc2c1	?	nt	nt	2%	nt	nt
CCSc1ccc(C(=O)Nc2ccc(-c3nc4ccc(C)cc4s3)cc2)cc1	0%	nt	nt	nt	nt	nt
O=C(COc1ccc(Cl)cc1Cl)NCc1ccco1	24µM*	?	-1%	-8%	?	25%
N#CC1=C2SCN(c3ccccc3)CN2C(=O)CC1c1c(Cl)cccc1Cl (configuration not stated)	11µM*	0%	0%	10%	0%	-1%
CC(C)(C)OC(=O)N/N=C\c1ccc([N+](=O)[O-])s1	27µM*	17%	3%	-55%	5%	23%
COc1ccc(N2CCN(C(=O)c3cccc(NC(=O)c4nsc5ccccc45)c3)CC2)cc1	9.5µM*	nt	nt	nt	nt	nt
COc1ccc(Nc2nc3c(S(=O)(=O)c4ccc(Br)cc4)nnn3c3ccsc23)c(OC)c1	1%	nt	nt	nt	nt	nt
CCOc1ccc(-n2nnnc2SCC(=O)c2ccccc2)cc1	?	-2%	-4%	-18%	10%	24%
Cn1c(SCc2ccccc2)nnc1-c1c[nH]c2ccccc12	17µM*	?	1%	?	15µM*	?
